Results from PubChem BioAssay (Tox21).
Records with an inconclusive call do not appear. Activity calls are given as the source filed them. Unless noted, the call rests on the fitted dose curve; in most records, active means well fitted curve in the direction sought with a large enough effect in the repeat runs; inconclusive means weak or mixed curves; inactive means no such curve, though single readings can be large; an effect the other way counts as inactive or inconclusive.

Key:
[1] = qHTS assay to test for compound auto fluorescence at 535 nm (green) in HEK293 cells (AID 720680)
[2] = qHTS assay to test for compound auto fluorescence at 460 nm (blue) in HEK293 cell free culture (AID 720681)
Summary of the method: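 Blue fluorescence (Ex 405/Em 460 nm, triamterene-equivalent) was read immediately after pin transfer of compound or DMSO into medium (DMEM, 10% FBS) without cells.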

[3] = qHTS assay to test for compound auto fluorescence at 535 nm (green) in HEK293 cell free culture (AID 720682)
Summary of the method: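 Compounds were pin-transferred into cell-free DMEM with 10% FBS, and green fluorescence was read at excitation 485 nm and emission 535 nm. Intensities were expressed as fluorescein-equivalent values.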

[4] = qHTS assay to test for compound auto fluorescence at 590 nm (red) in HEK293 cell free culture (AID 720683)
Summary of the method: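 Red-channel autofluorescence of compounds in culture medium (DMEM, 10% FBS), no cells, measured at 540/590 nm. Rose Bengal sodium is the reference fluorophore for equivalence.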

[5] = qHTS assay to test for compound auto fluorescence at 590 nm (red) in HepG2 cell free culture (AID 720684)
Summary of the method: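 Steps: dispense MEM/10% FBS medium, no cells; pin compound or DMSO vehicle; read red channel, Ex/Em 540/590 nm. Output given as Rose Bengal sodium equivalents.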

[6] = qHTS assay to test for compound auto fluorescence at 460 nm (blue) in HepG2 cell free culture (AID 720685)
Summary of the method: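 Compound (23 nL) or DMSO pinned into cell-free MEM with 10% FBS; blue fluorescence read at 405/460 nm excitation/emission, expressed as auto-fluorescence equivalency to triamterene.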

[7] = qHTS assay to test for compound auto fluorescence at 535 nm (green) in HepG2 cell free culture (AID 720686)
[8] = qHTS assay to test for compound auto fluorescence at 460 nm (blue) in HepG2 cells (AID 720687)
Summary of the method: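 Blue-channel autofluorescence (Ex/Em 405/460 nm, triamterene-equivalent) was measured after 1 hr compound exposure at 37 C, 5% CO2. Cells were HepG2, plated overnight at 37 C in MEM plus 10% FBS.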

[9] = biological target: Glucocorticoid receptor (Homo sapiens) (UniProt P04150); test: qHTS assay to identify small molecule agonists of the glucocorticoid receptor (GR) signaling pathway (AID 720691; active means well fitted activation curve with a large enough effect in the signal ratio in the repeat runs, not every such curve was filed as active; the % refers to the signal ratio)
Sequence of Glucocorticoid receptor (Homo sapiens) (P04150 whole entry, looked up): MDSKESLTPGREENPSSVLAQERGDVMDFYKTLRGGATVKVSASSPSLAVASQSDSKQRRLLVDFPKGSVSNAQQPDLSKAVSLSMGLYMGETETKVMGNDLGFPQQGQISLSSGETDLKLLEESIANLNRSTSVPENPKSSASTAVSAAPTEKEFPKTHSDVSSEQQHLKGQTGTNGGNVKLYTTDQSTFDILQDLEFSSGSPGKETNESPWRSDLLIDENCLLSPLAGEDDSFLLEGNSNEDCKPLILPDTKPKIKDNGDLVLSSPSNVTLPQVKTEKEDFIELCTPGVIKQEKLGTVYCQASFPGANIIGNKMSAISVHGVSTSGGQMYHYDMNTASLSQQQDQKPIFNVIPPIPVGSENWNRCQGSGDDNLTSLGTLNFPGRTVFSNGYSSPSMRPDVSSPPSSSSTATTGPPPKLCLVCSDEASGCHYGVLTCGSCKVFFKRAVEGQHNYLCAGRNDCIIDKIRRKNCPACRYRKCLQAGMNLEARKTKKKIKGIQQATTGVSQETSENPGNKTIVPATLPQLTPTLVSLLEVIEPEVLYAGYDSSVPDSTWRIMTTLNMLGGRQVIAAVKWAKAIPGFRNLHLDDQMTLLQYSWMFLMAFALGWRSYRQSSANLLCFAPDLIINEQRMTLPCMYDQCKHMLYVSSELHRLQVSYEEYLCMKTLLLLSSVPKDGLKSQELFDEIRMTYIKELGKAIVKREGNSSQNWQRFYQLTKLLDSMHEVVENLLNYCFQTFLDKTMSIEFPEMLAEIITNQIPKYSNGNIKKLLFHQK
Summary of the method: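 Agonist mode in a HeLa line carrying a GRE-controlled beta-lactamase reporter. Compounds act for 18 h at 37 C before a 2 h room-temperature FRET substrate step and fluorescence reading.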

[10] = biological target: Glucocorticoid receptor (Homo sapiens) (UniProt P04150); test: qHTS assay to identify small molecule antagonists of the glucocorticoid receptor (GR) signaling pathway (AID 720692; active means well fitted inhibition curve with a large enough effect in the signal ratio in the repeat runs, not every such curve was filed as active; the % refers to the signal ratio)
Summary of the method: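 Cells plated, rested 4 h at 37 C/5% CO2; compounds in DMSO pin-transferred; dexamethasone added to 5 nM final; 18 h at 37 C; B/G FRET substrate added, 2 h room temperature; fluorescence measured.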

[11] = qHTS assay to identify small molecule antagonists of the glucocorticoid receptor (GR) signaling pathway - cell viability counter screen (AID 720693); further: nearly all actives have a fitted effect of over 55% in size
[12] = qHTS assay for identifying genotoxic compounds that show differential cytotoxicity against isogenic chicken DT40 cell lines with known DNA damage response pathways - wild type cell line (AID 743012); further: nearly all actives have a fitted effect of over 60% in size
Summary of the method: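 Cells (DT40 wild type, 300/well) are treated with DMSO-dissolved compounds after a ~0.5 h pre-incubation and kept 40 h at 37 C/5% CO2. Viability is then measured by CellTiter-Glo luminescence following 30 min at room temperature.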

[13] = qHTS assay for identifying genotoxic compounds that show differential cytotoxicity against isogenic chicken DT40 cell lines with known DNA damage response pathways - Rad54/Ku70 mutant cell line (AID 743015); further: nearly all actives have a fitted effect of over 60% in size
[14] = qHTS assay to identify small molecule antagonists of the androgen receptor (AR) signaling pathway - cell viability counter screen (AID 743033; further: nearly all actives have a fitted effect of over 45% in size)
[15] = qHTS assay to identify small molecule antagonists of the androgen receptor (AR) signaling pathway using the MDA cell line - cell viability counter screen (AID 743041; further: nearly all actives have a fitted effect of over 45% in size)
Summary of the method: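 Cells were plated at 3,000 per well and left 5 h. Compounds in DMSO were then pinned in, followed by R1881. After 16 h at 37C, CellTiter-Fluor fluorescence gave viability.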

[16] = qHTS assay for identifying genotoxic compounds that show differential cytotoxicity against isogenic chicken DT40 cell lines with known DNA damage response pathways - Rev3 mutant cell line (AID 743014); further: nearly all actives have a fitted effect of over 55% in size
[17] = biological target: Androgen receptor (Homo sapiens) (UniProt P10275); test: qHTS assay to identify small molecule antagonists of the androgen receptor (AR) signaling pathway (AID 743035; active means well fitted inhibition curve with a large enough effect in the signal ratio in the repeat runs, not every such curve was filed as active; the % refers to the signal ratio)
Sequence of Androgen receptor (Homo sapiens) (P10275 whole entry, looked up): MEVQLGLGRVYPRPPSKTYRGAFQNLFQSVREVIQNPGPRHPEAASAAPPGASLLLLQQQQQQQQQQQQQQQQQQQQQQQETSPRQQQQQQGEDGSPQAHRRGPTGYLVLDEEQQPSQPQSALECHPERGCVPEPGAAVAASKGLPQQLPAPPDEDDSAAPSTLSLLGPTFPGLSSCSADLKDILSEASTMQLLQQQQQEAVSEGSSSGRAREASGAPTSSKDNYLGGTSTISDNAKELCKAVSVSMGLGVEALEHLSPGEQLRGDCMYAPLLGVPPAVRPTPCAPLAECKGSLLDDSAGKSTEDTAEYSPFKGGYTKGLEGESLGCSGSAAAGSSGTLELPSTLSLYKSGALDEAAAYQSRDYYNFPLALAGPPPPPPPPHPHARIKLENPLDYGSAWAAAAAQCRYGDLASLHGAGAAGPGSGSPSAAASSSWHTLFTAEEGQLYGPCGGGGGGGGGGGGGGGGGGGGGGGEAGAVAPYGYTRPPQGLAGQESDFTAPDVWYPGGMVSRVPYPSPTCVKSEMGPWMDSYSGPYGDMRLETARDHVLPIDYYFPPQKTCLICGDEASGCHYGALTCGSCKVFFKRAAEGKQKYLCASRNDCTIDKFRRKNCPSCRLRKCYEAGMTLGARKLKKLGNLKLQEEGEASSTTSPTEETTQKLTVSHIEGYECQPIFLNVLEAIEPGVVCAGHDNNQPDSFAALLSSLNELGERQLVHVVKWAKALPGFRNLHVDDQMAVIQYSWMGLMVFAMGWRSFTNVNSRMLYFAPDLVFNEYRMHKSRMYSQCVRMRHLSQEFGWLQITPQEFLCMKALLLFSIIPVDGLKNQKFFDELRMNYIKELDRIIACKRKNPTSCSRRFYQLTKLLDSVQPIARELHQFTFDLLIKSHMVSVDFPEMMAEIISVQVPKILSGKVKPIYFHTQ
Summary of the method: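 Antagonism is scored as loss of R1881-driven beta-lactamase reporter expression in HEK293 cells carrying the reporter under a UAS element, after 16 h co-treatment at 37C and a 2 h room-temperature FRET substrate read.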

[18] = biological target: Androgen receptor (Homo sapiens) (UniProt P10275); test: qHTS assay to identify small molecule agonists of the androgen receptor (AR) signaling pathway (AID 743036; active means well fitted activation curve with a large enough effect in the signal ratio in the repeat runs, with a control signal flat, not every such curve was filed as active; the % refers to the signal ratio)
Summary of the method: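 Activation was read as beta-lactamase FRET signal from LiveBLAzer B/G substrate, added for 2 h at room temperature. Before that, GeneBLAzer AR-UAS-bla GripTite (HEK293) cells had 16 h compound exposure at 37C.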

[19] = biological target: Androgen receptor (Homo sapiens) (UniProt P10275); test: qHTS assay to identify small molecule agonists of the androgen receptor (AR) signaling pathway using the MDA cell line (AID 743040; further: nearly all actives have a fitted effect of over 20% in size)
Summary of the method: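 Cells plated, 5 h at 37C/0% CO2; compound or DMSO pinned; 16 h at 37C; ONE-Glo added; luminescence measured after 30 min at room temperature. Reporter line: MDA-kb2 with MMTV-luciferase responsive to AR and GR.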

[20] = biological target: Androgen receptor (Homo sapiens) (UniProt P10275); test: qHTS assay to identify small molecule antagonists of the androgen receptor (AR) signaling pathway using the MDA cell line (AID 743042; further: nearly all actives have a fitted effect of over 55% in size)
Summary of the method: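 Antagonist mode: compounds plus R1881 agonist added to MDA-kb2 AR-luc cells, incubated 16 h at 37C. Luciferase reporter luminescence quantified, with multiplexed CellTiter-Fluor readout for cell viability.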

Measured: Potency

CC(C)(C#N)c1cc(Cn2cncn2)cc(C(C)(C)C#N)c1
not listed: [16] | [17] | [18] | [19] | [20]
inactive: all other assays above

CCc1ccccc1CC
not listed: [17] | [18] | [19] | [20]
inactive: all other assays above

C=CCc1ccc(OC)c(OC)c1
not listed: [16] | [17] | [18] | [19] | [20]
inactive: all other assays above

CC(=O)CCC=C(C)C
not listed: [17] | [18] | [19] | [20]
inactive: all other assays above

CCOCC(=O)O
not listed: [17] | [18] | [19] | [20]
inactive: all other assays above

CC(C)CC(=O)CC(C)CC(C)C (stereo not given)
not listed: [10]
inactive: all other assays above

CC(C)OC(=O)COc1ccc(Cl)cc1Cl
not listed: [17] | [18] | [19] | [20]
inactive: all other assays above

Nc1nc(N)nc(-c2ccccc2)n1
not listed: [17] | [18] | [19] | [20]
inactive: all other assays above

CCCCCCCCCCN
not listed: [17] | [18] | [19] | [20]
inactive: all other assays above
